SMILES strings stand for the structures. Where “and” joins values, the source holds several entries; their conditions need not be identical. Identical values can stand only once. Inconclusive results are not listed. Calls of active or inactive are those of the source.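 How the source made its calls, unless noted: active means compounds whose cell count with miR-34 switched on is under 0.7 times the count with it off; inactive means the rest.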

The nature of the first assay: growth inhibition of DIPG cells – cell-based, MIPE5.0 library, qHTS (AID 1347068; cut-off not given, nearly all actives have IC50 up to about 30 µM;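 on IC50: cells exposed to compound for 48 hours before viability readout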). Conditions: SU-DIPG-XXV viability.
As for `CC(NCCc1ccc(O)cc1)C(O)c1ccc(O)cc1` (stereo not drawn), the compound was classed as inactive.
As for `N[C@@H](CC(=O)N1CCn2c(nnc2C(F)(F)F)C1)Cc1cc(F)c(F)cc1F`, the compound was classed as inactive.
Regarding `OC[C@@H](O)[C@@H](O)[C@H](O)[C@@H](O)CO`, the compound was classed as inactive.
On the same count and under the same terms, to `O=c1ccn([C@@H]2O[C@H](CO)[C@@H](O)[C@H]2O)c(=O)[nH]1` belongs “inactive”; to `N#C[C@@H]1C[C@@H]2C[C@@H]2N1C(=O)[C@@H](N)C12CC3CC(CC(O)(C3)C1)C2`, “inactive”; to `CC(C)(CO)[C@@H](O)C(=O)NCCC(=O)O`, “inactive”.
Same read-out and setting: to `CC(C)C(C)/C=C/C(C)C1CCC2C3=CC=C4CC(O)CCC4(C)C3CCC21C` (stereo not drawn) belongs “inactive”; to `C[C@H]1COC2=C1C(=O)C(=O)c1c2ccc2c1CCCC2(C)C`, “inactive”.
Still for that read-out and setting: to `CN1C(C(=O)Nc2ccccn2)=C(O)c2sc(Cl)cc2S1(=O)=O` belongs “inactive”.
Consider `COC1=C(OC)C(=O)C(C/C=C(\C)CC/C=C(\C)CC/C=C(\C)CC/C=C(/C)CC/C=C(\C)CC/C=C(\C)CC/C=C(\C)CC/C=C(\C)CC/C=C(\C)CCC=C(C)C)=C(C)C1=O`, for which the result was inactive.
On the same count and under the same terms, to `COC(=O)/C=C/C(=O)OC` belongs “inactive”; to `CN[C@@H]1[C@H](O[C@H]2[C@H](O[C@@H]3[C@@H](O)[C@H](O)[C@@H](N=C(N)N)[C@H](O)[C@H]3N=C(N)N)O[C@@H](C)[C@]2(O)C=O)O[C@@H](CO)[C@H](O)[C@H]1O`, “inactive”; to `Oc1cc2c(cc1O)C1c3ccc(O)c(O)c3OCC1(O)C2` (stereo not drawn), “inactive”.
Same read-out and setting: for `CCCCS(=N)(=O)CCC(N)C(=O)O` (stereo not drawn) the value was “inactive”; for `Cc1coc2c1C(=O)C(=O)c1c-2ccc2c1CCCC2(C)C`, “inactive”.
Turning to `Nc1nc(F)nc2c1ncn2[C@@H]1O[C@H](COP(=O)(O)O)[C@@H](O)[C@@H]1O`, the result was inactive.
As a reminder, the IC50 is the concentration that inhibits the measured activity by half. For the compound `CC[C@]1(O)CC2CN(CCc3c([nH]c4ccccc34)[C@@](C(=O)OC)(c3cc4c(cc3OC)N(C)[C@H]3[C@@](O)(C(=O)OC)[C@H](OC(C)=O)[C@]5(CC)C=CCN6CC[C@]43[C@@H]65)C2)C1` (stereo partly drawn), the concentration for half-maximal inhibition (IC50) is 3.32 µM (active).
In the case of `COc1ccc2nc3cc(Cl)ccc3c(Nc3cc(CN4CCCC4)c(O)c(CN4CCCC4)c3)c2n1`, the 50% inhibitory concentration (IC50) was 10.5 µM (active).
Turning to `CC(=O)NC(CS)C(=O)O` (stereo not drawn), the call was inactive.
For `C[C@]12CCC3c4ccc(O)cc4CCC3C1CCC2=O` (stereo partly drawn), the call was inactive.

Another assay is described as follows: viability loss with induced miR-34 in A549 – imaging, A549 dox-inducible miR-34, nuclei and caspase counts, primary screen (AID 1347080). The settings on record: A549 miR-34 inducible, Hoechst nuclei count, 48 h; stronger effect = lower value; cell number ratio, induced over uninduced.
For `Cc1c(-c2cnccn2)ssc1=S`, the fold change was 0.88 (inactive).
Still for that read-out and setting: to `CC(NCCc1ccc(O)cc1)C(O)c1ccc(O)cc1` (stereo not drawn) belongs 0.955 (inactive); to `OC[C@@H](O)[C@@H](O)[C@H](O)[C@@H](O)CO`, 0.939 (inactive).
As to `CC1CC2C3CCC4=CC(=O)C=C[C@]4(C)[C@@]3(F)[C@@H](O)C[C@]2(C)[C@@]1(O)C(=O)CO` (stereo partly drawn), the fold change is 0.94 (inactive).
For `N#C[C@@H]1C[C@@H]2C[C@@H]2N1C(=O)[C@@H](N)C12CC3CC(CC(O)(C3)C1)C2`, the fold change is 0.886 (inactive).
Still for that read-out and setting: for `CC(C)(CO)[C@@H](O)C(=O)NCCC(=O)O` the value was 0.92 (inactive) and 0.869 (inactive) and 0.91 (inactive).
Turning to `C[C@]12C=CC(=O)C=C1CCC1C2[C@@H](O)C[C@@]2(C)C1CC[C@]2(O)C(=O)COP(=O)(O)O` (stereo partly drawn), the fold change was 0.855 (inactive).
Same read-out and setting: to `CN(C)CC[C@H](c1ccc(Cl)cc1)c1ccccn1` belongs 0.84 (inactive); to `CC(C)OC(=O)CCC/C=C\C[C@@H]1[C@@H](/C=C/C(O)COc2cccc(C(F)(F)F)c2)[C@H](O)C[C@@H]1O` (stereo partly drawn), 0.865 (inactive).
Still for that read-out and setting: for `OC(c1cc(C(F)(F)F)nc2c(C(F)(F)F)cccc12)C1CCCCN1` (stereo not drawn) the value was 0.709 (inactive) and 0.928 (inactive); for `CN1C(C(=O)Nc2ccccn2)=C(O)c2sc(Cl)cc2S1(=O)=O`, 0.905 (inactive) and 0.871 (inactive).
For the compound `Nc1nc(N)c2nc(CNc3ccc(C(=O)NC(CCC(=O)O)C(=O)O)cc3)cnc2n1` (stereo not drawn), the fold change was 1.22 (inactive).
Turning to `COC(=O)/C=C/C(=O)OC`, the fold change was 0.976 (inactive).
Still for that read-out and setting: for `Cc1cc2nc3c(=O)[nH]c(=O)nc-3n(CC(O)C(O)C(O)CO)c2cc1C` (stereo not drawn) the value was 0.948 (inactive).
Same read-out and setting: for `CN[C@@H]1[C@H](O[C@H]2[C@H](O[C@@H]3[C@@H](O)[C@H](O)[C@@H](N=C(N)N)[C@H](O)[C@H]3N=C(N)N)O[C@@H](C)[C@]2(O)C=O)O[C@@H](CO)[C@H](O)[C@H]1O` the value was 0.935 (inactive) and 0.903 (inactive); for `CCCCS(=N)(=O)CCC(N)C(=O)O` (stereo not drawn), 0.991 (inactive); for `CC12CCC3c4ccc(O)cc4CCC3C1C[C@H](O)[C@@H]2O` (stereo partly drawn), 0.999 (inactive).
Same read-out and setting: for `Cc1coc2c1C(=O)C(=O)c1c-2ccc2c1CCCC2(C)C` the value was 1.17 (inactive) and 1.16 (inactive) and 1.64 (inactive).
Regarding `Nc1nc(F)nc2c1ncn2[C@@H]1O[C@H](COP(=O)(O)O)[C@@H](O)[C@@H]1O`, the fold change is 1.07 (inactive).
Still for that read-out and setting: to `CC[C@]1(O)CC2CN(CCc3c([nH]c4ccccc34)[C@@](C(=O)OC)(c3cc4c(cc3OC)N(C)[C@H]3[C@@](O)(C(=O)OC)[C@H](OC(C)=O)[C@]5(CC)C=CCN6CC[C@]43[C@@H]65)C2)C1` (stereo partly drawn) belongs 1.13 (inactive) and 1.04 (inactive).
Still for that read-out and setting: to `CC1=C(C(=O)O)N2C(=O)[C@@H](NC(=O)C(N)c3ccccc3)[C@H]2SC1` (stereo partly drawn) belongs 1.03 (inactive) and 0.832 (inactive).
On the same count and under the same terms, for `C=CC[C@@H]1/C=C(\C)C[C@H](C)C[C@H](OC)[C@H]2O[C@@](O)(C(=O)C(=O)N3CCCC[C@H]3C(=O)O[C@H](/C(C)=C/[C@@H]3CC[C@@H](O)[C@H](OC)C3)[C@H](C)[C@@H](O)CC1=O)[C@H](C)C[C@@H]2OC` the value was 1.03 (inactive) and 0.874 (inactive).
On to `CC(C)(CO)C(O)C(=O)NCCC(=O)NCCSSCCNC(=O)CCNC(=O)C(O)C(C)(C)CO` (stereo not drawn), for which the fold change is 0.968 (inactive).
Turning to `N#CC(c1ccc(Cl)cc1)c1c(Cl)cc(-n2ncc(=O)[nH]c2=O)cc1Cl` (stereo not drawn), the fold change was 0.879 (inactive) and 0.842 (inactive).
For the compound `Cc1cc(=O)c(C(=O)N[C@@H](C(=O)N[C@@H]2C(=O)N3C(C(=O)O)=C(CSc4nnnn4C)CSC23)c2ccc(O)cc2)c[nH]1` (stereo partly drawn), the fold change is 0.93 (inactive).
For the compound `COc1ccc(C2Sc3ccccc3N(CCN(C)C)C(=O)C2OC(C)=O)cc1` (stereo not drawn), the fold change is 0.937 (inactive) and 0.887 (inactive).
The same measure, in the same setting: to `COc1ccc2nc3cc(Cl)ccc3c(Nc3cc(CN4CCCC4)c(O)c(CN4CCCC4)c3)c2n1` belongs 1.01 (inactive); to `C[C@]12CCC3c4ccc(O)cc4CCC3C1CCC2=O` (stereo partly drawn), 1.01 (inactive).

These data come from PubChem BioAssay.
